# From PubChem BioAssay AID485270 (The Scripps Research Institute Molecular Screening Center, 2010)
# Screen size: about 330,000 compounds; about 5,800 (1.8%) were called active. Many of the other results were omitted from the sample, so actives are more common in it than they were. Values without a mark were called inactive. Cut-off read from the data, not from the text of the source: active = inhibition mostly above about 38% (no sharp cut-off); inactive = mostly below about 40%.
# Target: Orexin/Hypocretin receptor type 1 (Homo sapiens) (UniProt O43613)
# Assay: blocks the human orexin 1 receptor (AID 485270);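 note: 0% = agonist challenge alone and 100% = reference antagonist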
# Conditions: OX1R-expressing cells, FRET antagonist read-out; at 6.6 µM; hits give high values
# Chain of Orexin/Hypocretin receptor type 1 (Homo sapiens) (O43613 whole entry, looked up): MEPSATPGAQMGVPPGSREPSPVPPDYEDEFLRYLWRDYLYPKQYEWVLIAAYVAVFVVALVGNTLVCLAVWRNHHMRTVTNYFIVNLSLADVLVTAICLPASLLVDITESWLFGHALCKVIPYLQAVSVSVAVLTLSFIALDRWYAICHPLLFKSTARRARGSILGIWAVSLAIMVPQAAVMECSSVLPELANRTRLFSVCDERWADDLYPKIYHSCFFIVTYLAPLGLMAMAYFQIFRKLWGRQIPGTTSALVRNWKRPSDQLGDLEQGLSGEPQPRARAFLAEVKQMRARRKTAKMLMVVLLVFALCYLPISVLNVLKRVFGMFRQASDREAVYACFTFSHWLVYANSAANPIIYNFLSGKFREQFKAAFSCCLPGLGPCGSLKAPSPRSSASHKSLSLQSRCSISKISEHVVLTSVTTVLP
row,SMILES,inhibition
1,Cc1ccc2occ(/C=N/NC(=O)c3ccccc3C)c(=O)c2c1,11.9%
2,O=C(Nc1cccc(NC(=O)c2cccc(F)c2)c1)c1ccccc1,16.8%
3,O=C(O)C(NS(=O)(=O)c1cccc2nsnc12)c1ccccc1 (stereo not drawn),40.5%
4,COCCN(Cc1nc(-c2ccc(C(F)(F)F)cc2)no1)C(C)C,-2.95%
5,Nc1nc(COC(=O)CCC(=O)c2ccc(Cl)cc2)nc(Nc2ccccc2)n1,37.4% (active)
6,Cc1ccc(N2C(=O)N3[C@@H]4c5ccccc5OC[C@@H]4[C@@H](c4ccccc4)[C@@]3(C)C2=O)cc1,4.13%
7,CCn1nnc2cc(C(=O)Nc3ccc(C(=O)OC(C)C)cc3)ccc21,16.8%
8,CC(C)OC(=O)c1cc(NC(=O)C2C3CCC(O3)C2C(=O)O)cc(C(=O)OC(C)C)c1 (stereo not drawn),8.17%
9,O=C(N[C@@H]1C/C=C\C[C@@H](CC(=O)N(CCO)Cc2ccccc2)C(=O)N[C@H](Cc2ccccc2)COC1=O)OCC1c2ccccc2-c2ccccc21,9.35%
10,CC(=O)O[C@H]1c2ccccc2-c2ccccc2[C@@H]1OC(C)=O,1.8%
11,COC(=O)c1ccc(C)c(NC(=O)Cn2c(C)csc2=O)c1,2.56%
12,O=C(Nc1ccc(Br)cn1)c1ccc([N+](=O)[O-])o1,64.5% (active)
13,COCCCNC(=S)NC(=O)c1ccccc1,6.25%
14,O=C(CCC(=O)c1cccs1)Nc1nc2ccccc2s1,6.48%
15,COc1ccc(NS(=O)(=O)c2ccc(C(=O)Nc3c(C)n(C)n(-c4ccccc4)c3=O)cc2)cc1,8.89%
16,CC(=O)c1ccc(NC(=O)CSc2nc3ccccc3c(=O)n2CCCN2CCOCC2)cc1,3.62%
17,CNc1ccc([N+](=O)[O-])cc1C(=O)O,17.5%
18,O=C(NCCCN1CCOCC1)c1ccc([N+](=O)[O-])cc1[N+](=O)[O-],70.3% (active)
19,N#C/C(=C\c1ccc(-c2cccc([N+](=O)[O-])c2)o1)C(=O)NCCN1CCOCC1,43.6%
20,CN(C(=O)CSc1nnc(-c2c[nH]c3ccccc23)o1)C1CCS(=O)(=O)C1 (stereo not drawn),16.6%
21,O=C(NNS(=O)(=O)c1ccc([N+](=O)[O-])cc1)C1CCCCC1,34.2%
22,CN(CC(=O)O)S(=O)(=O)c1ccc2oc3ccccc3c2c1,7.24%

row,SMILES,inhibition
1,COC(=O)c1sccc1NS(=O)(=O)c1ccc(F)cc1F,-2.44%
2,COc1ccccc1-n1c(-c2cc(-c3ccco3)[nH]n2)n[nH]c1=S,4.56%
3,O=C(CN1C(=O)NC2(CCCC2)C1=O)Nc1cc(C(F)(F)F)ccc1N1CCOCC1,6.5%
4,Cc1cccc(-c2nc3ccc(C(=O)NCCN4CCN(C)CC4)cc3nc2-c2cccc(C)c2)c1,17.7%
5,Cc1ccc(NC(=O)c2ccc(Cl)nc2)cc1S(=O)(=O)N1CCOCC1,5.02%
6,Nc1c(-c2ccc(F)cc2)cnc2ncnn12,7.26%
7,CC(=O)Oc1cccc(C(=O)Nc2ccccc2NC(=O)c2cccc(OC(C)=O)c2)c1,6.54%
8,COc1ccc(CCNC(=O)C(=O)NCC2CCCN2S(=O)(=O)c2cccs2)cc1OC (stereo not drawn),17.3%
9,O=C1N[C@H](Cc2ccccc2)C(=O)N[C@H]1Cc1cn(S(=O)(=O)c2ccccc2)c2ccccc12,24.8%
10,COC(=O)N/N=C/c1cn(CCCOc2ccc(C)cc2)c2ccccc12,13.5%
11,CCOC(=O)C1=C(C)NC(=O)N(C(C)=O)C1c1ccc(Cl)cc1 (stereo not drawn),12.3%
12,CCOC(=O)[C@H]1[C@H]2COc3ccccc3[C@@H]2N2C(=O)CN(Cc3ccccc3)C(=O)[C@@]12C,11.5%
13,N#CCCN(C(=O)COC(=O)c1ccc2c(c1)OCCO2)c1ccccc1,11%
14,CC(=O)c1cccc(NC(=O)C2CCCN2S(=O)(=O)c2cccc3nsnc23)c1 (stereo not drawn),110% (active)
15,CC(=O)Oc1ccccc1C(=O)Nc1ncc([N+](=O)[O-])s1,86% (active)
16,Cc1ccc(NC(=O)CN2CCC(C(N)=O)CC2)cc1[N+](=O)[O-],50.4% (active)
17,O=C(OC1CCOC1=O)c1ccc(-c2nc3ccccc3s2)s1 (stereo not drawn),119% (active)
18,COc1ccc(-c2noc(CCC(=O)N3CCN(c4cccc(C)c4)CC3)n2)cc1,7.06%
19,COc1ccc(NC(=O)CN2C(=O)CSc3ccc(S(=O)(=O)N4CCC(C)CC4)cc32)cc1,3.75%
20,CC1CCCCC1NC(=O)C1CCCN1S(=O)(=O)c1cccc2nsnc12 (stereo not drawn),73.9% (active)
21,Cc1ccc(NC(=O)C2CCCN2S(=O)(=O)c2cccc3cccnc23)c(C)c1 (stereo not drawn),21.6%
22,COc1ccc(C(=O)C(C)OC(=O)c2cccc(S(=O)(=O)Nc3c(C)n(C)n(-c4ccccc4)c3=O)c2)cc1 (stereo not drawn),41.2% (active)

row,SMILES,inhibition
1,O=C(CSc1nccn1-c1cccc(F)c1)NC1CCCC1,1.88%
2,O=C(NCc1ccccc1)c1onc(CSc2nc3ccccc3[nH]2)c1C(=O)NCc1ccccc1,71.2% (active)
3,Cc1noc(C)c1S(=O)(=O)N(CC(=O)NCc1ccc(Cl)cc1)c1ccc2c(c1)OCO2,80.7% (active)
4,CS(=O)(=O)N(CC(=O)N1CCN(c2cccc(Cl)c2)CC1)c1ccccc1,-2.69%
5,Cc1ccc2c(c1)C(c1ccccc1)N(C(=O)c1ccc(S(=O)(=O)N3CCOCC3)cc1)CC(=O)N2 (stereo not drawn),7.06%
6,COc1cccc(-c2sc3ccc(OC)cc3c2-c2ccc(OCCN3CCCCC3)cc2)c1,3.65%
7,O=C(c1ccncc1)c1ccc([N+](=O)[O-])cc1,163% (active)
8,CCCSc1ccc([C@H]2N[C@@](Cc3ccccc3)(C(=O)OC)[C@H]3C(=O)N(C)C(=O)[C@@H]23)cc1,8.14%
9,COc1cc(Cl)c(C)cc1NC(=O)CSc1nnc(CN2CCCC2)o1,3.58%
10,CC(C)(C)NCC(O)COc1cccc2[nH]c(=O)[nH]c12 (stereo not drawn),8.82%
11,Cc1ccc(S(=O)(=O)N(C)C)cc1NC(=O)C(C)OC(=O)c1ccc2ccccc2n1 (stereo not drawn),7.22%
12,c1ccc2c(CSCc3nc4ccccc4[nH]3)cccc2c1,90.8% (active)
13,COCC(=O)N1CCc2ccc(NC(=O)c3ccccc3Cl)cc2C1,-9.22%
14,COc1cc(/C=C/C(=O)OCC(=O)NCCCc2ccccc2)ccc1O,5.75%
15,O=C(Nc1cc(S(=O)(=O)N2CCCCC2)ccc1Cl)C1COc2ccccc2O1 (stereo not drawn),2.12%
16,COC(=O)[C@]1(Cc2ccccc2)N[C@H](CN(C)S(=O)(=O)c2ccc(OC(F)(F)F)cc2)[C@@H]2C(=O)N(Cc3ccccc3)C(=O)[C@@H]21,5.26%
17,O=C(CC1CCCCC1)NCc1ccccc1,7.66%
18,COC(=O)c1sccc1NC(=O)COc1ccc(Cl)cc1,19.5%
19,Nc1nc(-c2sc3nc4c(cc3c2N)CCCC4)nc(N2CCOCC2)n1,95.8% (active)
20,CNC[C@@H]1Oc2c(NS(C)(=O)=O)cccc2C(=O)N([C@@H](C)CO)C[C@H]1C,-1.47%
21,CN(C(=O)CSc1nnc(-c2n[nH]c3ccccc23)o1)c1ccccc1,91.9% (active)
22,Cc1ccc(C(=O)Nc2ccc3c(c2)OCCO3)cc1S(=O)(=O)N1CCOCC1,1.11%

row,SMILES,inhibition
1,CN(C)C(=O)CCc1ccc2c3c([nH]c2c1)[C@]1(C)[C@@H](C(=O)N2CCCCC2)C[C@H](CC(=O)NCCC2=CCCCC2)C(=O)N1CC3,10.5%
2,O=C(NC(Nc1nc2ccc([N+](=O)[O-])cc2s1)(C(F)(F)F)C(F)(F)F)c1ccccc1,89.4% (active)
3,O=C(COC(=O)c1ccncc1)Nc1ccc2c(c1)OCO2,9.22%
4,CCN([C@H](CO)C(C)C)S(=O)(=O)c1ccccc1Br,8.87%
5,O=C(C1CCCO1)N1CCC(c2nc3ccccc3[nH]2)CC1 (stereo not drawn),-1.4%
6,COc1ccc(S(=O)(=O)N(C)C[C@H]2Oc3c(NC(=O)Nc4ccc5c(c4)OCO5)cccc3C(=O)N([C@H](C)CO)C[C@@H]2C)cc1,6.37%
7,COc1ccc(NC(=O)c2ccccc2[N+](=O)[O-])cc1OC,10.8%
8,O=C(CN1C(=O)NC2(CCCCCCC2)C1=O)NCc1ccc(F)cc1,8.6%
9,O=C(CSc1nnc(-c2ccc([N+](=O)[O-])cc2)o1)Nc1ccccn1,20.6%
10,Cc1cc(NC(=O)CN2C(=O)NC(CC(C)C)C2=O)no1 (stereo not drawn),4.3%
11,CCOc1ccccc1Nc1ccc2nonc2c1[N+](=O)[O-],20%
12,COc1cc(/C=C/C(=O)Nc2ccc(OC)c(S(=O)(=O)N3CCOCC3)c2)ccc1OCC#N,6.14%
13,Cc1cc(NC(=O)COc2ccc([N+](=O)[O-])cc2)no1,3.47%
14,O=C(COC(=O)c1cccc(Cl)c1)NC(=O)NCc1ccccc1,4.12%
15,COc1ccc(Cl)cc1NC(=O)COC(=O)c1ccc(Br)o1,5.94%
16,CC(C)N(Cc1ccccc1)C(=O)COC(=O)c1ccccc1SCC(=O)N1CCCC1,60.6% (active)
17,COc1ccc2[nH]c(=O)c(CN(CC3CCCO3)C(=O)Nc3ccccc3)cc2c1 (stereo not drawn),5.34%
18,CC(C)NC(=O)Nc1cccc2c1O[C@H](CN(C)S(=O)(=O)c1cccs1)[C@@H](C)CN([C@H](C)CO)C2=O,-2.12%
19,CN(CC(=O)NCCc1ccc(S(N)(=O)=O)cc1)CC(=O)Nc1ccc(Cl)cc1,3.5%
20,CCN(CC)c1ccc(/C=N/NC(=O)CNC(=O)c2cccnc2)cc1,3.18%
21,O=C(CC(O)(C(F)(F)F)C(F)(F)F)Nc1ccc(Cl)c(Cl)c1,68.7% (active)
22,COc1cc(NC(=O)c2[nH]cnc2C(N)=O)cc(C(=O)Nc2cccc(C(F)(F)F)c2)c1,33.6%
